Rows were chosen to be rich in hits. Some 3.3% of all compounds tested hit in one or more screens of this group.
DRD3 antagonist: D3 dopamine receptor (human) antagonism. hit rate 2.5% among 360,000. max response, negative = inhibition, %. P35462. AID 652054. D3R cells, DiscoveRx beta-arrestin luminescence, antagonist mode; hits give low values; in the data active = max response below about -50%; inconclusive = no clear call, values can overlap the other calls; also: % is scaled to controls: 0 for no effect and ±100 for the full control effect
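Cells plated overnight at 1500 cells/well, then exposed to library compounds with dopamine controls for 90 minutes at 37 degrees C. DiscoveRx reagent added for 30–60 minutes at room temperature; luminescence read, quantitative HTS format.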
PI4K2A block: PI4K2A (human) kinase inhibition | activity change, negative = inhibition, % at 76.9 µM | Q9BTU6 | AID 1346378 | purified PI4K2A, ADP-Glo luminescence, 1 h; hits give low values | hit rate 0.13% among 420,000; in the data active = activity change below about -50%; inconclusive = mostly about -30% to -49%;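 also: -100% = wells without enzyme as full effect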
Target sequence (Q9BTU6 whole entry, looked up): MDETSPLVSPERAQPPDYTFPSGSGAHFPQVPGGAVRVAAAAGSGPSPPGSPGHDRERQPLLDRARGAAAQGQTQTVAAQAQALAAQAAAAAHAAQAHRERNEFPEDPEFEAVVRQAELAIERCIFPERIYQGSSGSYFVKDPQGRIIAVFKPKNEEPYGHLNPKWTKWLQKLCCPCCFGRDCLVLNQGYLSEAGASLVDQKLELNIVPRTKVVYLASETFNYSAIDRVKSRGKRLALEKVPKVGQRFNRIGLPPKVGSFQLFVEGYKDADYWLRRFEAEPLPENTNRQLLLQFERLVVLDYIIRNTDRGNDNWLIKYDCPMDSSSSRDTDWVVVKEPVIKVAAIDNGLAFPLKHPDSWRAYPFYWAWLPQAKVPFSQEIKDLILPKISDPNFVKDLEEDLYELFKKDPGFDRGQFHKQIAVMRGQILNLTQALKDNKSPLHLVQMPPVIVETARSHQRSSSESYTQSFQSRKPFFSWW
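PI4K2A activity was measured by ADP-Glo luminescence: enzyme (4 ug/mL stock) and phosphatidylinositol (1.2 mM stock) in Tris pH 7.5/MgCl2/EGTA/Triton X-100 buffer were reacted with ATP (300 microM stock) for one hour at ambient temperature.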
PI5P4K alpha inh: inhibitors of human PI5P4K alpha. max response, %. hit rate 1.2% among 330,000. PI5P4Kalpha enzyme, ADP-Glo luminescence, 60 min; hits give low values. P48426; active = max response of -50% or lower; inconclusive = between -30% and -50%; inactive = -30% or higher; also: value at the top dose of about 77 µM; % is scaled to controls: 0 for no effect and ±100 for the full control effect
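qHTS, 1536-well: enzyme/substrate mix, compound by pin tool, 5 microM ATP final; RT 60 min; ADP-Glo reagents 1 (45 min) then 2 (30 min); luminescence.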
D3 ag: agonists of human D3 dopamine receptor; P35462; D3R DiscoveRx beta-arrestin cells, luminescence, 90 min; max activation, %; hit rate 0.58% among 410,000; AID 652048; in the data active = max activation above about 30%; also: 0% is about no effect
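Agonist mode: compounds and dopamine controls were applied to plated cells for 90 min at 37 degrees C after an overnight attachment at 1500 cells/well. Luminescent read-out followed 30 - 60 minutes at room temperature with DiscoveRx detection reagent.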
LDHA inh: inhibitors of human lactate dehydrogenase A; P00338; purified LDHA, NADH/diaphorase-resazurin fluorescence; hits give low values; activity change, % (values are at about 110 or 230 µM); hit rate 0.15% among 480,000; in the data active = activity change below about -30%; inconclusive = mostly about -25% to -30%;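 also: plate controls were DMSO wells for no effect and wells without enzyme for full effect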
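Human LDH5 at 2 nM final in Tris HCl pH 7.4 with 0.06 mM NADH and 0.2 mM pyruvate, reacted 5 minutes at room temperature. Remaining NADH coupled via diaphorase/resazurin; resorufin fluorescence read at 0 and 20 minutes, normalized to enzyme-free and DMSO wells.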
An asterisk follows results filed as active; ? = inconclusive; · = no result given; ! = not confirmed by another sample.

SMILES	DRD3 antagonist	PI4K2A block	PI5P4K alpha inh	D3 ag	LDHA inh
Cc1ccc(C(=O)OCn2ncc(Cl)c(Cl)c2=O)cc1	-51*	16	·	-8	2
Cc1cc2c(cc1C)-c1ccccc1C2=O	·	·	·	·	-2
Clc1nssc1=Nc1ccccc1	-16	-1	-57*	-9	-11
Cc1noc(C)c1C(=O)N1CCC(n2nnc3ncccc32)CC1	·	4	·	·	·
O=C(Cn1ccn2nc(-c3ccccc3)cc2c1=O)N1CCN(c2ccccc2F)CC1	·	·	·	·	3
COC(=O)c1c[nH]c(=O)cn1	·	·	·	·	3
CC(C)(C)c1ccc(C(=O)NC2CCN(Cc3ccccc3)CC2)cc1	-118*	1	5	-8	-3
Cc1cc(C)cc(CC(=O)N2CCC2(C)C(=O)NS(=O)(=O)c2ccc(C#N)cc2)c1 (stereo not given)	0	-3	-13	70*	-8
O=C(c1ccc([N+](=O)[O-])cc1)N1CCc2ccccc21	-55*	2	0	-27	-2
COc1ccc(-n2c(-c3ccc(Cl)cc3Cl)n[nH]c2=S)c(OC)c1	-11	1	-64*	6	-4
CCOC(=O)c1c(C)[nH]c(C=O)c1C	·	·	·	·	4
N#CC1=C(N)SC(N)=C(C#N)C1c1c(Cl)cccc1Cl	61	-4	-65*	-3	16
O=C1CSc2ccc(C(=O)NCc3ccc(C(=O)O)cc3)cc2N1	·	·	·	·	10
Cn1cccc1C(=O)Nc1nc(-c2ccccn2)cs1	-56*	-4	-27	-3	3
COC(=O)C(C)Sc1n[nH]c(=S)s1 (stereo not given)	6	12	-72*	2	0
CC(=O)Nc1ccc(C(=O)COC(=O)c2ccccc2OCc2ccc(F)cc2)cc1	·	·	·	·	0
Cc1nc2ccc(C(=O)NC(C3CC3)C3CC3)cc2nc1C	·	·	·	·	-1
O=C(CN1CCN(c2nc(C(F)(F)F)nc3ccccc23)CC1)N1CCCCCC1	·	·	·	·	4
C=CCOc1ccc(/C=C\c2nc(O)c([N+](=O)[O-])c(=O)[nH]2)cc1OCC	-12	-7	-55*	-4	-1
COc1cc(/C=C2\COC/C(=C\c3ccc(O)c(OC)c3)C2=O)ccc1O	-90*	-13	-23	-27	2
NC(=O)CSc1nc2scc(-c3ccco3)c2c(=O)n1-c1ccccc1	-7	?	-70*	-1	2
Cc1ccc2[nH]c(O)c(N=NC(=O)c3ccc(NS(=O)(=O)c4cccs4)cc3)c2c1	1	-4	-56*	-5	-3
CCCNC(=O)C(C)Sc1nc2ccccc2nc1C (stereo not given)	·	·	·	·	4
COc1cc(/C=N/N=C2/SCC(=O)N2c2ccc(O)cc2)ccc1O	-10	4	-50*	1	-6
Cc1cc(C(=O)CSc2nc(N)cc(=O)[nH]2)c(C)n1CCc1ccc(F)cc1	9	3	-3	4	-2
SMILES	DRD3 antagonist	PI4K2A block	PI5P4K alpha inh	D3 ag	LDHA inh
CCc1ccc(NC(=O)C(=O)NCCN2CCN(C(=O)c3ccco3)CC2)cc1	25	-1	-10	73*	-9
CC(C)C[C@H](CO)N(Cc1ccccc1)S(=O)(=O)N(Cc1ccccc1)[C@@H](CO)CC(C)C	102	0	-2	59*	8
Cc1ccc(CCNS(=O)(=O)c2cnc[nH]2)cc1	-66*	-1	-2	-4	-3
Cc1c(C#N)c(N)nc2c3c(sc12)NC(=O)CC3c1ccccc1 (stereo not given)	1	-1	6	13	-31*!
CC(C)c1cc(-c2nn3c(-c4ccccn4)nnc3s2)n(C)n1	·	·	·	·	-19
O=C(Nc1nnc(SCc2ccc(F)cc2)s1)c1cnccn1	1	1	8	8	5
C=C(C)Cn1c2ccc(NC(=O)CCc3cccc(Cl)c3)cc2c(=O)n1C	7	1	6	45*	3
Cc1nc(-c2ccccn2)nc(SCC(=O)c2ccc(F)cc2)c1Cl	15	-5	1	-1	-17
CN(Cc1ccccc1)S(=O)(=O)c1ccc(C(=O)Nc2nnc(C3CC3)o2)cc1	-63*	-3	-19	-7	2
CN(C)CC(NC(=O)c1ccc(CNC(N)=O)cc1)c1ccccc1 (stereo not given)	·	·	·	·	1
C/C(=N/O)c1ccc(-n2nncc2C23CC4CC(CC(C4)C2)C3)cc1	·	·	·	·	4
CCOCCCNC(=O)c1ccc(Cn2c(=S)[nH]c3c([nH]c4ccc(OC)cc43)c2=O)cc1	-10	3	0	-4	1
CS(=O)(=O)N(CC(=O)Nc1ccc(Br)cc1)c1ccc2c(c1)OCO2	·	·	·	·	5
CCc1nc2ccc(C(=O)NCCCn3ccnc3)cn2c1N(C)Cc1cc2ccccc2s1	17	5	8	3	-8
COc1cccc(C(=O)CN2C3=NCCCN3c3ccccc32)c1	-62*	8	-5	-2	-1
C=CCNCCCOc1ccc(C)cc1Br	?	1	-3	-31	-8
CCCc1nc2c3ccccc3ccn2c1Cc1cccc(F)c1	-90*	-14	-15	-5	5
CCCCN1CCC(COC(=O)c2cc(Cl)c(N)c3c2OCCO3)CC1	-108*	-3	11	-98	-3
C=CCn1c(CSCc2ccc(Cl)cc2Cl)nnc1SCC(=O)Nc1ccc(C(=O)O)cc1	-14	-4	-74*	-8	-9
Cc1nc(CSc2ccc(Cl)cc2)cc(N2CCOCC2)n1	-11	-3	5	-4	0
Cc1ccc(Sc2nc(-c3ccccc3)nnc2C(F)(F)F)cc1	-70*	-1	1	-5	-3
CCCCCCCCCC[N+](C)(C)CC/C=C1/c2ccccc2Sc2ccc(Cl)cc21	-113*	0	19	-2	5
O=C(/C=C/c1ccccc1Cl)NNC(=O)C1CCCCC1	·	·	·	·	1
Cc1ccc(C(=O)N2CCCC(C)C2)cc1S(=O)(=O)N1CCCCC1 (stereo not given)	·	·	·	·	-13

Compound activity: PubChem BioAssay, National Center for Advancing Translational Sciences (NCATS)
